# Results filed as inconclusive are left out. A call without a number means that no potency is given here. The source made the active and inactive calls. The call rests on the fitted dose curve.
# Test: Cytotoxicity counterscreen for inhibitors of SARS-CoV-2 cell entry (AID 1645845); further: nearly all actives have a fitted effect of over 50% in size
# Details: cell viability (SARS-CoV-2 entry assay cells); series mostly up to 57.1 µM
# Method in brief: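 HEK293-ACE2 cells (Expi293F stably expressing human ACE2) seeded overnight, then compound for 1 h plus 48 h at 37C. Viability as ATP content by luminescence; normalized to wells with cells and media-only wells.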
SMILES,Potency,outcome
CCO[C@H](Cc1ccc(OCCc2ccc(OS(C)(=O)=O)cc2)cc1)C(=O)O,inactive,–
CC(C)(Oc1ccc(C2CC2(Cl)Cl)cc1)C(=O)O (stereo not given),inactive,–
CC(=O)OCC(=O)[C@H]1CC[C@H]2[C@@H]3CCC4=CC(=O)CC[C@]4(C)[C@H]3CC[C@]12C,inactive,–
CC(C)Cc1ccc(CC(=O)O)cc1,inactive,–
COc1cc(C(=O)NS(=O)(=O)c2ccccc2C)ccc1Cc1cn(C)c2ccc(NC(=O)OC3CCCC3)cc12,inactive,–
COc1ccc2c(c1)c(CC(=O)OC/C=C(\C)CC/C=C(\C)CCC=C(C)C)c(C)n2C(=O)c1ccc(Cl)cc1,inactive,–
O=C(O)[C@H](O)c1ccccc1,inactive,–
C[N+](C)(C)CCCCCC[N+](C)(C)C,inactive,–
COc1ccc(O)cc1,inactive,–
CN(C)CCc1c[nH]c2ccc(Cn3cncn3)cc12,inactive,–
O=P(O)(O)C(Sc1ccc(Cl)cc1)P(=O)(O)O,–,inactive [at 0.702 µM]
N[C@@H](CCC(=O)N[C@@H](CS)C(=O)NCC(=O)O)C(=O)O,inactive,–
CCCCCN(CCCOC)C(=O)C(CCC(=O)O)NC(=O)c1ccc(Cl)c(Cl)c1 (stereo not given),inactive,–
C=CCN1C[C@H](C(=O)N(CCCN(C)C)C(=O)NCC)C[C@@H]2c3cccc4[nH]cc(c34)C[C@H]21,inactive,–
O=C(O)c1cc(O)c(O)c(O)c1,inactive,–
O=C(Oc1ccccc1)c1ccccc1O,inactive,–
Nc1nc(Cl)nc2c1ncn2[C@H]1C[C@H](O)[C@@H](CO)O1,inactive,–
Nc1nc(/C(=C/CC(=O)O)C(=O)N[C@@H]2C(=O)N3C(C(=O)O)=CCS[C@H]23)cs1,inactive,–
CCCCCC=CCC=CCCCCCCCC(=O)OCC,inactive,–

SMILES,Potency,outcome
CC(C)[C@H](N)C(=O)OCC(CO)OCn1cnc2c(=O)[nH]c(N)nc21 (stereo not given in full),inactive,–
Nc1ccc(S(=O)(=O)Nc2ccccn2)cc1,inactive,–
OC[C@H]1O[C@H](O[C@]2(CCl)O[C@H](CCl)[C@@H](O)[C@@H]2O)[C@H](O)[C@@H](O)[C@H]1Cl,inactive,–
CC(=O)OCC(=O)[C@@]1(OC(C)=O)[C@@H](C)C[C@H]2[C@@H]3C[C@H](F)C4=CC(=O)C=C[C@]4(C)[C@@]3(F)[C@@H](O)C[C@@]21C,inactive,–
Cc1c(C(=O)O)c(O)cc2c1C(=O)c1c(O)c([C@@H]3O[C@H](CO)[C@@H](O)[C@H](O)[C@H]3O)c(O)c(O)c1C2=O,inactive,–
CC(=O)OC(C)C[N+](C)(C)C (stereo not given),inactive,–
CCn1cc(C(=O)O)c(=O)c2cnc(N3CCNCC3)nc21,inactive,–
CC(C)(O/N=C(\C(=O)N[C@@H]1C(=O)N2C(C(=O)[O-])=C(C[n+]3ccccc3)CS[C@H]12)c1csc(N)n1)C(=O)O,inactive,–
CCc1oc2ccccc2c1C(=O)c1cc(I)c(O)c(I)c1,inactive,–
CC(CSC(=O)c1ccccc1)C(=O)N1C[C@@H](Sc2ccccc2)C[C@H]1C(=O)O (stereo not given in full),inactive,–
CN(C)CCN(Cc1ccsc1)c1ccccn1,inactive,–
C=C1[C@H](CO)[C@@H](O)C[C@@H]1n1cnc2c(=O)[nH]c(N)nc21,inactive,–
NCCNCCNCCN,inactive,–
Cc1ncc(CO)c(CO)c1O,inactive,–
O=C(O)c1cc(=O)c2c(OCC(O)COc3cccc4oc(C(=O)O)cc(=O)c34)cccc2o1,inactive,–
CO[C@@]1(NC(=O)CSC[C@@H](N)C(=O)O)C(=O)N2C(C(=O)O)=C(CSc3nnnn3C)CS[C@@H]21,inactive,–
COc1ccc2cc([C@H](C)C(=O)O)ccc2c1,inactive,–
O=C(CCOCCOCCOCCOCCC(=O)Nc1c(I)cc(I)c(C(=O)O)c1I)Nc1c(I)cc(I)c(C(=O)O)c1I,inactive,–

# Test: Primary qHTS to identify inhibitors of SARS-CoV-2 cell entry (AID 1645846); further: nearly all actives have a fitted effect of over 45% in size
# Details: SARS-CoV-2 pseudovirus cell entry assay, luminescence; activity change, negative = inhibition: at 57.1 µM (top of the series) unless noted; series mostly up to 57.1 µM
# Method in brief: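 Entry measured by luciferase signal 48 h after adding SARS-CoV-2-S pseudotyped MLV particles to HEK293-ACE2 cells preincubated 1 h with compounds. Normalisation: bald particles and spike particles.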
SMILES,Potency,"activity change, negative = inhibition [%]"
CC(C)(Oc1ccc(C2CC2(Cl)Cl)cc1)C(=O)O (stereo not given),inactive,–
CC(C)Cc1ccc(CC(=O)O)cc1,inactive,–
COc1ccc2c(c1)c(CC(=O)OC/C=C(\C)CC/C=C(\C)CCC=C(C)C)c(C)n2C(=O)c1ccc(Cl)cc1,inactive,–
C[N+](C)(C)CCCCCC[N+](C)(C)C,–,-3.21
O=C(Oc1ccccc1)c1ccccc1O,inactive,–
Nc1nc(/C(=C/CC(=O)O)C(=O)N[C@@H]2C(=O)N3C(C(=O)O)=CCS[C@H]23)cs1,–,-21.3
CC(=O)OC(C)C[N+](C)(C)C (stereo not given),inactive,–
CCn1cc(C(=O)O)c(=O)c2cnc(N3CCNCC3)nc21,–,0.978
CCc1oc2ccccc2c1C(=O)c1cc(I)c(O)c(I)c1,–,-21.9
CN(C)CCN(Cc1ccsc1)c1ccccn1,–,-8.15
NCCNCCNCCN,–,2.68
Cc1ncc(CO)c(CO)c1O,–,-1.83
COc1ccc2cc([C@H](C)C(=O)O)ccc2c1,inactive,–

# From PubChem BioAssay (NCATS)
